# Laboratory results reported in PubChem BioAssay AID1259343 (VanderVen Lab, College of Veterinary Medicine, Cornell …, 2017).
# About 2,900 (47%) of roughly 6,200 compounds were called active. Cut-off read from the data, not from the text of the source: active = inhibition above about 50%; inactive = the rest. The set was probably picked from earlier hits. This is one part of the list.
# Experiment: Mycobacterium tuberculosis growth inhibition, primary screen (AID 1259343)
# Conditions: inhibition: at 10 µM, active compounds read high; outcome: 10 uM
row,Structure (SMILES),inhibition
1,O=C(Nc1nnc(-c2ccc(Cl)cc2)o1)c1ccncc1,21.6% (inactive)
2,CCOc1ccc(Oc2ccc(NC(=O)c3ccc(C)s3)cc2)cc1,44.9% (inactive)
3,COc1cccc(-c2ccc(NC(=O)C3CCCN(C(=O)c4cnsn4)C3)cc2)c1 (stereo not given),inactive
4,CCC(=O)Nc1sc2c(c1-c1nc3ccccc3s1)CCN(CC)C2,60.8% (active)
5,CCOc1ccc(C(=O)Nc2cc(C)nn2-c2nc(C)cc(=O)[nH]2)cc1,102% (active)
6,N#Cc1ccc(OS(=O)(=O)c2ccc(F)cc2)cc1,29.4% (inactive)
7,N#Cc1ccc(NC(=O)NCc2ccn(-c3ccccc3)n2)cc1,32.1% (inactive)
8,C=Cc1ccc(C(=O)N2CCCC(Nc3ccc(F)cc3)C2)cc1 (stereo not given),75.9% (active)
9,Cc1cn2nc(NC3CCCCCCC3)sc2n1,-9.07% (inactive)
10,CCCc1cc(=O)[nH]c(-n2nc(C)cc2NC(=O)c2cccc(Br)c2)n1,101% (active)
11,Brc1ccccc1CSc1nnc(-c2ccc3c(c2)OCO3)o1,99.6% (active)
12,Cc1cc(=O)[nH]c(-n2nc(-c3cccs3)cc2NC(=O)COc2ccccc2F)n1,-30.7% (inactive)
13,O=S1(=O)CCC(=NNc2ccc(Cl)cc2)c2cc(F)ccc21,45% (inactive)
14,CCCCN=C1NN=C(C23CC4CC(CC(C4)C2)C3)C(C)S1 (stereo not given),82.7% (active)
15,COc1ccc(/C=C/C(=O)NNC(=O)COc2ccc(C)cc2)cc1,95.6% (active)
16,Cn1ccc(NS(=O)(=O)/C=C/c2ccc(Cl)cc2)n1,41.7% (inactive)
17,O=C(CSc1ncnc2c1oc1ccccc12)Nc1ccc2c(c1)OCO2,47.2% (inactive)
18,N=c1oc2c([N+](=O)[O-])cc(Cl)cc2cc1-c1nc2ccccc2s1,-34.4% (inactive)
19,CC1CCc2nc(NC(=O)CSC(=S)N3CCCCC3C)sc2C1 (stereo not given),32.5% (inactive)
20,c1cc2c3c(cccc3c1)/C(=N/OCC1CO1)C2 (stereo not given),101% (active)
21,Cc1ccc(Cc2nc(N3CCNCC3)c3c(C)nn(-c4ccccc4)c3n2)cc1,92.7% (active)
22,Nc1ccc(-n2cccc2C(=O)O)cc1,93.6% (active)
23,Nc1cccc(-c2cc(Nc3ccc(Oc4ccccc4)cc3)ncn2)c1,9.35% (inactive)
24,CCCCNC(=S)N(C)N=Cc1ccc(C)s1,-20.6% (inactive)
25,Cc1nn(C)c(C)c1CCC(=O)Nc1ccc(C(C)(C)C#N)cc1,71% (active)

row,Structure (SMILES),inhibition
1,O=P(Nc1cccc(F)c1)(Oc1ccccc1F)Oc1ccccc1F,22% (inactive)
2,CC(C)c1nnc(NS(=O)(=O)c2ccc(Cl)s2)s1,-36.5% (inactive)
3,O=C(CCC1CCN(C(=O)CCc2ccccc2)CC1)Nc1ccc2c(c1)OCCO2,0.33% (inactive)
4,COc1ccc(C=CC(=O)c2ccc3ccccc3c2)cc1,60.1% (active)
5,Brc1ccc(NN=C(N=Nc2nn[nH]n2)c2ccccc2)cc1,29.1% (inactive)
6,c1csc(-c2nc(COc3ccc4c(c3)CCC4)co2)c1,-21.4% (inactive)
7,COC(=O)C(=O)N1CCC(c2nc(-c3ccc(Cl)cc3)no2)CC1,20.8% (inactive)
8,COCCNc1ncnc2c1c(-c1ccccc1)cn2-c1ccc(C)cc1,100% (active)
9,CCOC(=O)c1cc(-c2ccccc2)sc1NC(=O)CC(=O)OC,81% (active)
10,CS(=O)(=O)Nc1c(Cl)c(Cl)c(Cl)c(Cl)c1Cl,84% (active)
11,Cc1ccc(Nc2nnc(SCC(C)C)s2)cc1,94.1% (active)
12,O=c1[nH]c2ccccc2c(O)c1Sc1ccccc1,82.5% (active)
13,O=C(NC1CCCCC1)c1cnccn1,47.9% (inactive)
14,O=C(C1=C2SC=C(c3ccc(Br)cc3)N2CC1)c1ccc2c(c1)OCO2,-40.9% (inactive)
15,O=C(CCl)N1CCN(c2ncc(C(F)(F)F)cc2Cl)CC1,67.7% (active)
16,CC(C)(C)c1ccc(-c2n[nH]c(=S)o2)cc1,25.8% (inactive)
17,O=C(CCSc1ccc(C(F)(F)F)cn1)Nc1c(Cl)cccc1Cl,20.9% (inactive)
18,O=C(Nc1ccccn1)C1CCN(c2cccc(C(F)(F)F)n2)CC1,92.4% (active)
19,O=C(O)CCc1nnc(SCc2cccc(Cl)c2)[nH]c1=O,34.4% (inactive)
20,CC1=CC(=NNc2ncc(Cl)cc2Cl)CC(C)(C)C1,-13.2% (inactive)
21,CC(=O)Oc1cccc2c1C(=O)c1c(OC(C)=O)cc(C(=O)O)cc1C2=O,77.5% (active)
22,CN(Cc1ccc2c(c1)OCO2)c1ccc(C(=O)NC2CC2)cn1,12.6% (inactive)
23,Cc1ccc(CSc2nc(CC(=O)NCc3cccs3)cs2)cc1,60.2% (active)
24,COc1ccc(C(=O)c2ccc(O)cc2)c(O)c1O,55.4% (active)
25,O=C(Cc1cc(-c2cc3ccccc3o2)on1)NCCCN1CCOCC1,20.8% (inactive)

row,Structure (SMILES),inhibition
1,CCOC1=CC(=O)N(Cc2ccccc2)C1,48.1% (inactive)
2,O=C(c1ccc2c(c1)OCO2)C1CCCN(Cc2c(F)cccc2Cl)C1 (stereo not given),-16.5% (inactive)
3,COc1ccccc1C=CC(=O)c1ccc(Cl)cc1,46.9% (inactive)
4,COc1cccc(C(CN2CCN(C(=O)C=C(C)C)CC2)OCc2cccc(Cl)c2)c1 (stereo not given),-4.3% (inactive)
5,CC1=NN(c2ccc(C(=O)N(C)Cc3ccccc3O)cc2)CC1,23.1% (inactive)
6,Cc1cc(C)cc(Oc2cc(-n3nc(C)cc3C)ncn2)c1,65.7% (active)
7,S=c1[nH]nc(SCc2cccs2)s1,99.3% (active)
8,O=C(Cc1cccc(Cl)c1)N1CCOC(COc2cccc(C(F)(F)F)c2)C1 (stereo not given),17.4% (inactive)
9,O=[N+]([O-])c1c(Sc2nnnn2-c2ccccc2)nc2sccn12,99.2% (active)
10,NC(c1csc(Nc2nncc3ccccc23)n1)C1CCCCC1 (stereo not given),97.4% (active)
11,CCOC(=O)c1sc2nc(C)nc(NCC(C)C)c2c1C,-22.6% (inactive)
12,O=C(Cc1cc(-c2ccc(F)cc2)on1)N1CCCc2ccccc21,56.2% (active)
13,COCCCNc1ncnc2c1c(-c1ccccc1)cn2-c1ccc(OC)cc1,91.3% (active)
14,Cc1ccc(C(=O)N2CCCC(C(=O)c3cccc4ccccc34)C2)s1 (stereo not given),11.3% (inactive)
15,Cc1cc(=O)[nH]c(-n2nc(C)cc2NC(=O)c2ccc(C)c(C)c2)n1,100% (active)
16,Fc1ccccc1CNCC1(c2ccnc(-c3ccc(Cl)cc3)c2)CC1,44% (inactive)
17,Cc1cc(=O)[nH]c(-n2nc(C)cc2NC(=O)c2ccco2)n1,101% (active)
18,OCCC#Cc1ccc(CN2CCCC(Nc3ccccc3)C2)cc1 (stereo not given),70.9% (active)
19,CC1(C)CC2CC(C)(CN2C(=O)c2cc3c(s2)CCCC3)C1 (stereo not given),47.7% (inactive)
20,NC(=O)C1CCN(C(=O)CCc2ccsc2)CC1,90.9% (active)
21,FC(F)(F)c1nnc2ccc(NCCC3CCCC3)nn12,18% (inactive)
22,C=C(C)COc1ccc2c(=O)c(-c3ccccc3)c(C)oc2c1,51.9% (active)
23,Cc1[nH]nc(Nc2ccc(Cl)c(Cl)c2)c1[N+](=O)[O-],70.3% (active)
24,CCOC(=O)c1cnc(SCc2ccc(Cl)cc2)nc1N,89.2% (active)
25,COC(F)(C(=O)Nc1ccc(C)c(Br)c1)C(F)(F)F (stereo not given),56.7% (active)

row,Structure (SMILES),inhibition
1,O=C(CNc1ccc(Cl)cc1F)N1CCN(c2ccccc2)CC1,16.7% (inactive)
2,Cc1cnc(C)c(Nc2nc(C(N)Cc3ccc(Cl)cc3)cs2)n1 (stereo not given),78.6% (active)
3,CCOC(=O)C(C#N)=NNc1sc(C(=O)OCC)c(C)c1C(=O)OCC,-20.8% (inactive)
4,Cc1ccc(S(=O)(=O)NC(=O)c2ccccc2)cc1C(C)C,72.5% (active)
5,Cc1ccc(OCc2cc(C(=O)NCc3cc4ccccc4[nH]3)no2)cc1C,24.7% (inactive)
6,CN(Cc1ccccc1)C(=O)c1ccc(Nc2nc(C(N)COCc3ccccc3)cs2)nc1 (stereo not given),97.6% (active)
7,Brc1ccccc1-c1nnc(CSc2nnnn2C2CC2)o1,28.9% (inactive)
8,O=c1c2c(F)c(F)c(F)c(F)c2on2c3c(nc12)CCCC3,44.8% (inactive)
9,CCCNC(=O)c1ccc(Oc2ccc(F)cc2)cc1,90.3% (active)
10,CC(C)(C)C(=O)Nc1nnc(-c2ccc3c(c2)CCCC3)o1,92.3% (active)
11,CCCn1ncc(CN2CCOC(c3ccc(Cl)c(Cl)c3)C2)c1C (stereo not given),7.23% (inactive)
12,COc1ccc(S(=O)(=O)NCCC(C)C)cc1,3.91% (inactive)
13,Cc1cccc(-c2ccc(NC(=O)C3CCN(C(=O)CC4=CCCCC4)CC3)cc2)c1,90.9% (active)
14,CCOc1cc(C)ccc1NC(=O)CN1Cc2ccccc2C1,14.2% (inactive)
15,Cc1ccc(-c2nnn(CC(=O)N3CCCCCC3)n2)cc1,15.3% (inactive)
16,COc1ccc(CC2CCN(S(=O)(=O)c3ccc(C#N)cc3)CC2)cc1,52.4% (active)
17,CNC(=O)c1ccccc1NC(=O)c1ccc(C)c(Br)c1,23.1% (inactive)
18,CCN1CCc2c(sc(NC(C)=O)c2-c2nc3ccccc3s2)C1,79.4% (active)
19,CCOc1ccc(NC(=O)c2ccc(Cl)o2)cc1,17% (inactive)
20,COCc1ccc(CN2CCCC(C(=O)Nc3ccc(-c4cscn4)cc3)C2)o1 (stereo not given),29% (inactive)
21,CC1(C)C2CCC1(C)C(NS(=O)(=O)Cc1ccccc1)C2 (stereo not given),7.59% (inactive)
22,CCc1cc(C=NC2CCCCC2)c(O)s1,54.5% (active)
23,Cc1ccc(NC(=O)Cc2ccc(OC(F)F)cc2)cc1F,48.2% (inactive)
24,CCOC(=O)C1(CCOc2ccccc2)CCN(Cc2cc3ccccc3[nH]2)CC1,inactive
25,CC(C)c1ccc(NC=C2C(=O)OC(C)(C)OC2=O)cc1,85.2% (active)
